About 83,000 compounds went through this panel and 20% of them were active in at least one assay; those are over-represented in the sample as a whole.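 96-well plates, one dose, 48 hours. Percent growth reported; active if below 10.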 A number with no mark means an inactive call. Calls of active or inactive are those of the source.

Test systems include SR leukemia; RPMI-8226 leukemia; OVCAR-8 ovarian; OVCAR-5 ovarian; OVCAR-4 ovarian; SK-OV-3 ovarian; IGROV1 ovarian; OVCAR-3 ovarian; HS 578T breast; NCI/ADR-RES ovarian.
Assay in all cases: NCI-60 one-dose screen, 48 h (100 = growth as untreated, 0 = no growth, -100 = all killed)
Common to all, as to conditions: 10 µM unless noted

For `Cc1ccc(/C=C2\CN(C(=O)CCN3CCC(=NO)CC3)C/C(=C\c3ccc(C)cc3)C2=O)cc1`, the growth is -0.19% (active) in the assay with SR leukemia; -9.83% (active) with RPMI-8226 leukemia; 20.4% in the assay on OVCAR-8 ovarian; -8.32% (active) in the assay with OVCAR-5 ovarian; 20.9% with OVCAR-4 ovarian; 87.8% with SK-OV-3 ovarian. For the same compound, the growth in the assay with IGROV1 ovarian is -14% (active); in the assay with OVCAR-3 ovarian, 8.71% (active); with HS 578T breast it was 6.55% (active); in the assay on NCI/ADR-RES ovarian, 14.6%.

Take `CC(NNC(C)c1ccccc1)c1ccccc1` (stereo not given): the growth in the assay on SR leukemia was 91.9%; in the assay on RPMI-8226 leukemia, 97.8%; in the assay with OVCAR-8 ovarian it was 115%; in the assay on OVCAR-5 ovarian, 107%; in the assay with OVCAR-4 ovarian, 112%; in the assay with SK-OV-3 ovarian, 110%. For the same compound, the growth in the assay with IGROV1 ovarian is 117%; with OVCAR-3 ovarian, 118%; in the assay with HS 578T breast, 128%; with NCI/ADR-RES ovarian, 105%.

As for `CCCCN(CCCC)C(=O)CC`, the growth was 102% with SR leukemia; 115% in the assay with RPMI-8226 leukemia; 112% in the assay on OVCAR-8 ovarian; 106% in the assay with OVCAR-5 ovarian; 108% in the assay with OVCAR-4 ovarian; 122% with SK-OV-3 ovarian. Besides, the growth in the assay on IGROV1 ovarian was 115%; in the assay on OVCAR-3 ovarian, 113%; with HS 578T breast, 149%; in the assay with NCI/ADR-RES ovarian it was 103%.

On to `Cc1nc2c3c(ncn2n1)Oc1c(c(=O)[nH]c2ccccc12)C3c1ccc(Cl)cc1` (stereo not given), for which the growth with SR leukemia is 100%; in the assay with RPMI-8226 leukemia it was 86.2%; with OVCAR-8 ovarian, 97.3%; in the assay on OVCAR-5 ovarian, 101%; with OVCAR-4 ovarian, 97%; in the assay on SK-OV-3 ovarian, 116%. Moreover, the growth in the assay with IGROV1 ovarian is 89.3%; with OVCAR-3 ovarian, 99.2%; in the assay with HS 578T breast it was 99.7%; in the assay on NCI/ADR-RES ovarian it was 94.7%.

In the case of `CN1C(=O)N(C)C2C1NN=c1s/c(=C\C=C\c3ccccc3)c(=O)n12` (stereo not given), the growth in the assay with SR leukemia was 24.3%; in the assay with RPMI-8226 leukemia it was 84.9%; in the assay with OVCAR-8 ovarian, 79.7%; in the assay on OVCAR-5 ovarian, 85.9%; in the assay with OVCAR-4 ovarian, 81.9%; in the assay on SK-OV-3 ovarian, 65.7%. The growth with IGROV1 ovarian is 50.7%; in the assay with OVCAR-3 ovarian, 12%; in the assay on HS 578T breast, 59.6%; with NCI/ADR-RES ovarian, 36.4%.

With `CC(C)C(C(=O)NCCN1CCOCC1)N1C(=O)/C(=C/c2ccc(Br)cc2)SC1=S` (stereo not given), the growth in the assay with SR leukemia was 111%; in the assay on RPMI-8226 leukemia it was 98%; in the assay on OVCAR-8 ovarian, 108%; with OVCAR-5 ovarian, 102%; in the assay on OVCAR-4 ovarian, 105%; in the assay with SK-OV-3 ovarian, 112%. Moreover, the growth is 108% with IGROV1 ovarian, 104% with OVCAR-3 ovarian, 95.1% in the assay with HS 578T breast and 96.7% in the assay with NCI/ADR-RES ovarian.

As for `O=Nc1c(-c2cccc([N+](=O)[O-])c2)nc2ncccn12`, the growth with SR leukemia was -27.8% (active); in the assay with RPMI-8226 leukemia, -30.7% (active); with OVCAR-8 ovarian, 81.1%; in the assay with OVCAR-5 ovarian it was 93.5%; in the assay on OVCAR-4 ovarian, 86.5%; in the assay on SK-OV-3 ovarian, 101%. For the same compound, the growth was 40.5% in the assay on IGROV1 ovarian, 44.9% in the assay with OVCAR-3 ovarian, 107% in the assay with HS 578T breast and 97.5% in the assay on NCI/ADR-RES ovarian.

As to `COc1cc(/C=C/C(=O)N2CCN(C(=O)/C=C/c3cc(OC)c(OC)c(OC)c3)CC2)cc(OC)c1OC`, the growth in the assay on SR leukemia was 75.2%; in the assay on RPMI-8226 leukemia it was 98.6%; in the assay on OVCAR-8 ovarian, 96.4%; with OVCAR-5 ovarian it was 111%; with OVCAR-4 ovarian, 103%; in the assay with SK-OV-3 ovarian, 116%. Moreover, the growth in the assay with IGROV1 ovarian was 111%; with OVCAR-3 ovarian, 117%; in the assay on HS 578T breast, 98.8%; with NCI/ADR-RES ovarian it was 113%.

In the case of `COc1ccc(S(=O)(=O)Nc2cc(/C=C\c3cc(OC)c(OC)c(OC)c3)cc(OC)c2OC)cc1`, the growth with SR leukemia was 9.7% (active); in the assay with RPMI-8226 leukemia, 10.2%; in the assay on OVCAR-8 ovarian, 7.61% (active); in the assay on OVCAR-5 ovarian, 46.8%; with OVCAR-4 ovarian, 55.7%; with SK-OV-3 ovarian, 20.6%. Also, the growth in the assay on IGROV1 ovarian is 19.9%; in the assay on OVCAR-3 ovarian it was 3.36% (active); with HS 578T breast, 21.1%; in the assay with NCI/ADR-RES ovarian, 11.3%.

Consider `CC1CCC(C)N(C)C1` (stereo not given), for which the growth in the assay on SR leukemia was 88.1%; with RPMI-8226 leukemia, 89.7%; in the assay on OVCAR-8 ovarian, 105%; with OVCAR-5 ovarian, 106%; in the assay with OVCAR-4 ovarian, 107%; in the assay with SK-OV-3 ovarian, 102%. Also, the growth in the assay on IGROV1 ovarian is 106%; with OVCAR-3 ovarian it was 112%; with HS 578T breast, 108%; in the assay with NCI/ADR-RES ovarian, 107%.

Consider `CN1C(=O)N(C)C2C1NN=c1s/c(=C\c3cccnc3)c(=O)n12` (stereo not given), for which the growth is 27.3% in the assay on SR leukemia; 95.4% in the assay with RPMI-8226 leukemia; 93.2% in the assay on OVCAR-8 ovarian; 93% in the assay with OVCAR-5 ovarian; 93.6% with OVCAR-4 ovarian; 85% with SK-OV-3 ovarian. In addition, the growth is 80.8% in the assay with IGROV1 ovarian, 65.6% in the assay on OVCAR-3 ovarian, 84.8% in the assay on HS 578T breast and 78.5% in the assay with NCI/ADR-RES ovarian.

Consider `CN(CCCCCl)P(=O)(OCc1ccc([N+](=O)[O-])o1)C(F)(F)C[C@H](NC(=O)CNC(=O)c1ccc(N=[N+]=[N-])cc1)C(=O)NCCc1ccc(O)cc1` (stereo not given in full), for which the growth was 9.22% (active) with SR leukemia; 87.3% with RPMI-8226 leukemia; 107% with OVCAR-8 ovarian; 123% in the assay with OVCAR-5 ovarian; 95.2% with OVCAR-4 ovarian; 113% with SK-OV-3 ovarian. Besides, the growth in the assay on IGROV1 ovarian was 84.3%; in the assay on OVCAR-3 ovarian, 109%; in the assay with HS 578T breast it was 84.4%; with NCI/ADR-RES ovarian it was 103%.

On to `CCCCCCCCCCCCNC(=O)[C@H]1CSC(c2cc(Br)cs2)N1` (stereo not given in full), for which the growth in the assay on SR leukemia was -31.3% (active); in the assay with RPMI-8226 leukemia, 37.7%; in the assay with OVCAR-8 ovarian, -64.8% (active); in the assay on OVCAR-5 ovarian, 9.52% (active); in the assay with OVCAR-4 ovarian it was -72.4% (active); with SK-OV-3 ovarian, -42.5% (active). Moreover, the growth in the assay on IGROV1 ovarian was -54.1% (active); in the assay with OVCAR-3 ovarian, -50.8% (active); in the assay with HS 578T breast, -41.2% (active); in the assay on NCI/ADR-RES ovarian, -22.3% (active).

For the compound `Cc1csc(NC(c2ccc(Br)cc2)c2c(C)nc3ccccn23)n1` (stereo not given), the growth in the assay with SR leukemia is 96.6%; in the assay on RPMI-8226 leukemia, 74.7%; with OVCAR-8 ovarian, 88.6%; in the assay on OVCAR-5 ovarian, 88.2%; in the assay with OVCAR-4 ovarian, 81.5%; in the assay on SK-OV-3 ovarian, 85.3%. Moreover, the growth was 86.5% in the assay on IGROV1 ovarian, 96.7% in the assay with OVCAR-3 ovarian, 84.6% with HS 578T breast and 95.4% in the assay on NCI/ADR-RES ovarian.

Values taken from PubChem BioAssay (NCI).
